Only some compounds are listed: those with a hit (about 19% of all), similar ones and a draw of the others.
IL-1B inflam inh: inflammasome signaling inhibition, IL-1 beta readout; THP-1 LPS/ATP IL-1B secretion, AlphaLISA, 16 h; active compounds read low; activity change, % at 57.5 µM; 4.7% of 360,000 active; in the data active = activity change below about -50%; inconclusive = mostly about -30% to -49%
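Secreted IL-1B measured by AlphaLISA bead assay after 16 h compound exposure of THP-1 cells; compounds (final up to 57.5 uM) added 1 h before LPS (250 ng/mL) and ATP (1.25 mM) stimulation; lower signal means less secretion.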
HT1080 IDH1KD tx: kills HT-1080 cells with IDH1 knockdown; HT-1080 IDH1 knockdown viability, ATP luminescence, 48 h; 2% of 360,000 active; AID 686971; Potency, µM (highest dose often 46.1 µM), for inactives: top-dose activity, negative = toxicity, hits mostly cytotoxic;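 note: potency is the fitted concentration of half-maximal effect; 0% = DMSO wells and -100% = cell-free medium wells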
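Viability of IDH1-knockdown HT-1080 fibrosarcoma cells was assessed by CellTiter-Glo after 48 h at 37 °C with titrated compound; concentration-effect curves were classified by fit quality and response size.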
ELG1 repair inh: blocks ELG1-dependent DNA repair in HEK293T cells. HEK293T ELG1-luciferase reporter, luminescence, 16 h; DNA damage induced by 5-fluorouridine. AID 504467. Potency, µM (doses to about 46.1 µM), for inactives: at the highest dose activity change, negative = inhibition, actives largely listed as inhibitors. 2.3% of 330,000 active; note: potency is the fitted concentration of half-maximal effect; nearly all actives have a fitted effect of over 55% in size
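In this reporter screen, reduction of luminescence relative to DMSO vehicle indicated activity. Compounds and 5-fluorouridine were added together to 2,000 cells per well, incubated for 16 hr at 37 °C, then developed with ONE-Glo.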
HT1080-NT tox: kills 2HG-producing HT-1080-NT fibrosarcoma cells; 1.6% of 360,000 active; HT-1080-NT fibrosarcoma viability, CellTiter-Glo ATP luminescence, 48 h; Potency, µM (series often up to 46.1 µM), inactives show at the top dose activity, negative = less viability, hits mostly cytotoxic;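 note: NT is the 2HG producing partner of a matched IDH1 knockdown line; potency is the fitted concentration of half-maximal effect; 0% = DMSO-treated cells and -100% = media-only wells without cells; nearly all actives have a fitted effect of over 55% in size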
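Viability of the 2HG-overproducing fibrosarcoma line after 48 hours of compound exposure at 37 degrees C was determined by luminescence with CellTiter-Glo, and concentration-effect curves were then fitted and categorized.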
TDP1 cell CPT: growth inhibition of DT40 Tdp1-/-;hTDP1 cells with camptothecin (screen for TDP1 inhibitors); chicken DT40 Tdp1-/-;hTDP1 cells + 20 nM CPT, ATP luminescence, 48 h; Potency, µM (series often up to 46.2 µM), for inactives: top-dose activity change, negative = growth inhibition, actives largely listed as inhibitors; 12% of 420,000 active; AID 686979; note: potency is the fitted concentration of half-maximal effect; nearly all actives have a fitted effect of over 55% in size
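Chicken DT40 Tdp1-/- cells stably complemented with human TDP1 were seeded at 400 cells/well in medium containing 20 nM camptothecin, exposed to pin-transferred compounds, and grown at 37 °C for at least 48 hr. Viability was read as ATP luminescence.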
TDP1 cell noCPT: qHTS for Inhibitors of human tyrosyl-DNA phosphodiesterase 1 (TDP1): qHTS in cells in absence of CPT. AID 686978, 2013. 15% of 420,000 active. Potency, µM (top dose mostly 46.2 µM), without a hit: at the top dose activity change, negative = growth inhibition, actives largely listed as inhibitors. DT40 Tdp1-/- hTDP1 cells, no CPT, ATP luminescence, 48 h; note: potency is the fitted concentration of half-maximal effect; nearly all actives have a fitted effect of over 55% in size
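Compound effects on proliferation are scored in DT40 Tdp1-/-;hTDP1 cells in the absence of CPT. ATP levels (CellTiter-Glo luminescence) are recorded after a ≥48 hr, 37 °C incubation.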
* marks the source's active call; other numbers are inactive results; ? = inconclusive; . = no result shown; ! = a repeat was not active; [ ] = another dose, or the depositor's remark. Unless noted, calls come from the whole dose curve; as a rule, active = well fitted curve in the direction sought with a large enough effect; inconclusive = small, poorly fitted or top-dose-only effect, or another doubt; inactive = no such curve, though single readings can be large; an effect the other way counts as inactive or inconclusive. Unless noted, % is set by controls: 0 for no effect and ±100 for the full control effect.

SMILES	IL-1B inflam inh	HT1080 IDH1KD tx	ELG1 repair inh	HT1080-NT tox	TDP1 cell CPT	TDP1 cell noCPT
Cc1ccc2[nH]c(O)c(N=NC(=O)CCc3ccccc3)c2c1Br	-88*	3%	?	-6%	16µM*	?
CCn1nc(C(=O)Nc2ccc(Cl)c(S(=O)(=O)N3CCOCC3)c2)c2ccccc2c1=O	16	-4%	?	-8%	?	16µM*
NNC(=O)c1cc(NS(=O)(=O)c2cccs2)cc(NS(=O)(=O)c2cccs2)c1	9	-3%	13%	0%	14%	5%
Cc1ccc(-n2c(C)cc(/C=C3/C(=N)N4C(c5ccccc5)=CSC4=NC3=O)c2C)cc1	13	-1%	10%	-1%	?	23µM*
CC(=O)OC/C=C(C)/C=C/C=C(C)/C=C/C1=C(C)CCCC1(C)C	.	.	.	.	?	23µM*!
COc1ccc(C(=O)NC(=S)N2CCN(c3ccccc3OC)CC2)cc1	-23	-1%	?	-23%	?	?
COc1ccc(CCNC(=O)c2ccc(CS(=O)(=O)Cc3cccc(C)c3)o2)cc1OC	-10	-10%	23µM*	3%	21µM*	12µM*
O=[N+]([O-])c1ccc(Nc2nc(NCCN3CCOCC3)nc(Nc3ccc(Cl)cc3)n2)cc1	.	.	.	.	14µM*	10µM*
NCC[C@H](O)C(=O)N[C@@H]1C[C@H](N)[C@@H](O[C@H]2O[C@H](CN)CC[C@H]2N)[C@H](O)[C@H]1O[C@H]1O[C@H](CO)[C@@H](O)[C@H](N)[C@H]1O	.	.	.	.	-4%	-24%
CC1=C(C(=O)N2CCCCCC2)CC(CC(=O)NCc2ccco2)C(=O)N1Cc1ccccc1 (stereo not drawn)	-25	16%	.	8%	2%	7%
O=C(C1CCN(Cc2ccc(F)cc2)CC1)N(CCO)Cc1ccccc1	-26	14%	11%	9%	-3%	-17%
CC(C)Oc1ccc(S(=O)(=O)N2CCOCC2)cc1NC(=O)C1CCCCC1	1	11%	1%	7%	-28%	-10%
CCc1nn(CC(=O)NC2CC2)c(=O)c2cc3c(OC)cccc3n12	.	.	.	.	-9%	?
O=C(CSc1nc(Nc2ccccc2)nc(N2CCOCC2)n1)Nc1ccc(Br)cc1F	0	1%	1%	-1%	?	18µM*
Cc1ccc(Cl)cc1N1CCN(CCCNC(=O)Cn2ncc3c([nH]c4ccccc43)c2=O)CC1	.	.	.	.	15µM*	8.2µM*
CC(C)N1CCc2c(sc(NC(=O)c3ccc(S(=O)(=O)N(C)C4CCCCC4)cc3)c2C(N)=O)C1	.	.	.	.	?	18µM*
COc1ccccc1CNc1cc(-c2cccc(C#N)c2)ncn1	.	.	.	.	-21%	-17%
COc1ccccc1NC(=O)c1c(C)oc2c1CCCC2	15	7%	4%	?	?	?
Clc1ccc(COn2c(-c3ccc(Cl)cc3)nc3ccccc32)cc1	-26	8%	16%	-5%	?	?
O=C(CCCOc1ccc(Cl)cc1Cl)Nc1ccccc1C(=O)O	30	?	?	?	15%	-16%
S=C(NCCN1CCOCC1)N/N=C/c1ccccc1	20	8%	0%	12%	11%	-3%
CCOc1ccc(NS(=O)(=O)c2ccc(C(=O)N(C)CC(=O)Nc3ccc(OC)cc3)cc2)cc1	36	-15%	6%	-2%	13µM*	?
CCCCNC(=O)c1[nH]c(C)c(C(C)=O)c1C	16	0%	?	9%	42%	-3%
CCN(CC)S(=O)(=O)c1ccc(C)c(NC(=S)N2CCN(Cc3ccc4c(c3)OCO4)CC2)c1	-12	21µM*	?	?	21µM*	21µM*
COc1ccc(CNC(=O)CCc2nc3cccnc3n2Cc2ccccc2)cc1	.	.	.	.	?	-28%
SMILES	IL-1B inflam inh	HT1080 IDH1KD tx	ELG1 repair inh	HT1080-NT tox	TDP1 cell CPT	TDP1 cell noCPT
CC(=O)Nc1ccc(OC[C@@H](O)CNC(C)C)cc1	.	.	.	.	21%	-7%
COc1ccc(Br)cc1C(=O)N/N=C/c1cccnc1	3	8%	3%	19%	12%	12%
CCOc1cc(NC(=S)Nc2ccc(Cl)cc2)c(OCC)cc1NC(C)=O	-11	-14%	7.3µM*	-16%	-28%	?
CCCOc1cccc(-c2cc(C(=O)N/N=C/c3ccccn3)c3ccccc3n2)c1	-98*	?	12%	-28%	12µM*	9.2µM*
COc1ccc(CNC(=O)c2cc3c(=O)n4cccc(C)c4nc3n(CC3CCCO3)c2=N)cc1 (stereo not drawn)	20	-10%	-3%	-15%	?	?
CC(NC(=O)C1CCN(C(=O)c2ccc(-n3ccc4ccccc43)s2)CC1)c1ccccc1 (stereo not drawn)	.	.	.	.	?	18µM*
CCCCCCCOc1ccc(OC(=O)c2cccnc2)cc1	9	6%	?	1%	5.2µM*	8.2µM*
O=C(C[n+]1ccccc1Cl)c1ccc(O)c(O)c1	.	.	.	.	-1%	-19%
CN(C)C(=O)c1cc(C(=O)c2ccccc2F)c[nH]1	1	16%	?	15%	3%	-4%
COc1cccc(CN2CCN(c3ccc(F)cc3)C2=O)c1	-51*	-16%	-14%	-8%	-17%	?
Cc1ccc(S(=O)(=O)/N=C(/c2ccc(F)cc2)N(C)C)cc1	15	9%	?	16%	29%	5%
CC(=O)N1CCN(c2ccc(NC(=O)C(C)Oc3ccc(Cl)cc3Cl)cc2)CC1 (stereo not drawn)	-16	1%	?	1%	?	21µM*
CCOC(=O)c1c(N)n(-c2ccc(CC)cc2)c2nc3ccccc3nc12	.	.	.	.	23µM*	?
COC(=O)N/N=C/c1cc([N+](=O)[O-])cc(Br)c1O	0	-7%	-4%	-29%	-29%	?
Cc1ccc(OCc2nc(-c3ccc(C(=O)N4CCN(c5cc(Cl)ccc5C)CC4)cc3)oc2C)cc1	.	.	.	.	23µM*	12µM*

From PubChem BioAssay
